PubChem BioAssay (NCI)
The panel holds about 83,000 compounds, 20% with a hit somewhere; the sample as a whole holds those more often.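 Values shown are percent growth following 48 h exposure of cells in 96-well plates to a single concentration of compound; below 10 was considered active.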 Calls of active or inactive are those of the source.

Tests used:
Assay in all cases: NCI-60 one-dose screen, 48 h (100 = growth as untreated, 0 = no growth, -100 = all killed)
[1] = test system: NCI-H23 lung; conditions: 10 µM unless noted
[2] = test system: NCI-H226 lung; conditions: 10 µM unless noted
[3] = test system: NCI-H322M lung; conditions: 10 µM unless noted
[4] = test system: HOP-62 NSCLC; conditions: 10 µM unless noted
[5] = test system: NCI-H460 lung; conditions: 10 µM unless noted
[6] = test system: 786-0 renal; conditions: 10 µM unless noted
[7] = test system: COLO 205 colon; conditions: 10 µM unless noted
[8] = test system: DU-145 prostate; conditions: 10 µM unless noted
[9] = test system: K-562 leukemia; conditions: 10 µM unless noted
[10] = test system: MALME-3M melanoma; conditions: 10 µM unless noted
[11] = test system: MDA-MB-231 breast; conditions: 10 µM unless noted
[12] = test system: RXF 393 renal; conditions: 10 µM unless noted
[13] = test system: SF-268 CNS; conditions: 10 µM unless noted
[14] = test system: SF-295 CNS; conditions: 10 µM unless noted
[15] = test system: SF-539 CNS; conditions: 10 µM unless noted
[16] = test system: UACC-257 melanoma; conditions: 10 µM unless noted
[17] = test system: M14 melanoma; conditions: 10 µM unless noted
[18] = test system: HOP-92 NSCLC; conditions: 10 µM unless noted
[19] = test system: A549/ATCC NSCLC; conditions: 10 µM unless noted
[20] = test system: NCI-H522 lung; conditions: 10 µM

Measured: growth

CSc1nc(N)c2c(n1)N(C)C=NS2(=O)=O
inactive: [1] 105% | [2] 101% | [3] 114% | [4] 123% | [5] 115% | [6] 108% | [7] 101% | [8] 122% | [9] 116% | [10] 110% | [11] 108% | [12] 116% | [13] 107% | [14] 105% | [15] 107% | [16] 114% | [17] 106%

Cc1sc2nc(N3CCCCC3)[nH]c(=O)c2c1C
inactive: [1] 95.8% | [2] 88% | [3] 102% | [4] 93.3% | [18] 93.8% | [19] 83.2% | [6] 94.1% | [7] 100% | [8] 111% | [9] 91.2% | [10] 100% | [11] 99.4% | [12] 101% | [13] 98% | [14] 97% | [15] 97.9% | [16] 89.1% | [17] 98.8%

CCN(CC)CCSc1ncnc2c1cnn2-c1ccc(S(N)(=O)=O)cc1
inactive: [1] 94.9% | [2] 92.9% | [3] 102% | [4] 98.4% | [5] 85.9% | [19] 84.7% | [6] 95.3% | [7] 113% | [8] 97% | [9] 63.2% | [10] 69.1% | [11] 93.3% | [12] 34.2% | [13] 105% | [14] 54.5% | [15] 94.4% | [16] 65.5% | [17] 98.6%

NC(=O)NC1(C(=O)O)CCCC1
inactive: [1] 105% | [2] 111% | [3] 115% | [4] 110% | [18] 121% | [19] 101% | [6] 107% | [7] 107% | [8] 118% | [9] 99.9% | [10] 114% | [11] 109% | [12] 125% | [13] 106% | [14] 116% | [15] 102% | [16] 101% | [17] 113%

CC(=O)N1N=C(c2ccc(Nc3ccnc4cc(Cl)ccc34)cc2)CC1c1ccc(Cl)cc1 (centres undefined)
inactive: [1] 67.8% | [2] 75.2% | [3] 96.3% | [4] 73.1% | [18] 35.4% | [20] 24% | [6] 62.5% | [7] 85.5% | [8] 67.3% | [9] 19.1% | [10] 26.8% | [11] 72.7% | [12] 42.3% | [13] 53.3% | [14] 15.4% | [15] 86.4% | [16] 61.7% | [17] 47.6%

COc1cc2c(cc1OC)C(CC1(O)CCCCC1)N(S(=O)(=O)c1ccc(C)cc1)CC2 (centres undefined)
inactive: [1] 29.3% [100 µM] | [2] 57.6% [100 µM] | [3] 57.8% [100 µM] | [4] 79.3% [100 µM] | [19] 20.9% [100 µM] | [6] 29.7% [100 µM] | [8] 32.3% [100 µM] | [9] 10.8% [100 µM] | [10] 18.9% [100 µM] | [11] 40.8% [100 µM] | [12] 48.9% [100 µM] | [13] 26.3% [100 µM] | [16] 22.4% [100 µM] | [17] 13% [100 µM]
active: [18] -10.6% [100 µM] | [7] 1.18% [100 µM] | [14] 3.6% [100 µM]

C/C(=C\CCc1ccoc1)CC/C=C(\C)CCCNc1ccc(F)cc1
inactive: [1] 100% | [2] 88.5% | [3] 85.4% | [4] 93.6% | [18] 96.3% | [19] 80.4% | [6] 95.1% | [7] 98.1% | [8] 101% | [9] 68.6% | [10] 88.2% | [11] 72.9% | [12] 101% | [13] 90.1% | [14] 102% | [15] 89.6% | [16] 99.7% | [17] 103%

CSc1nc(-c2ccc(O)cc2O)c2c(=O)[nH]c(Nc3ccc(S(=O)(=O)Nc4nc(C)cc(C)n4)cc3)nc2n1
inactive: [1] 105% | [2] 105% | [3] 108% | [4] 89.6% | [18] 24.6% | [19] 112% | [6] 100% | [7] 112% | [8] 95.1% | [9] 99.4% | [10] 79.8% | [11] 100% | [12] 115% | [13] 101% | [15] 108% | [16] 124%

COc1cc(/C=C/C(=O)C(C(=O)/C=C/c2ccc(OC(=O)CCNC34CC5CC(CC(C5)C3)C4)c(OC)c2)C(=O)CCNC23CC4CC(CC(C4)C2)C3)ccc1OC(=O)CCNC12CC3CC(CC(C3)C1)C2 (centres undefined)
inactive: [1] 32.2% | [2] 31.4% | [3] 51.6% | [4] 29.8% | [19] 29.1% | [7] 17.7% | [10] 18.6% | [11] 13.3% | [13] 28.2% | [14] 37.5% | [16] 48.1%
active: [5] 7.93% | [6] -53.3% | [8] -48.8% | [9] 0.83% | [12] -68.8% | [15] -23.7% | [17] -1.22%

Cc1ccc(NC(=O)c2sc3nc4c(cc3c2N)C(=O)CCC4)cc1
inactive: [1] 64.9% | [2] 83.7% | [3] 55.8% | [4] 114% | [18] 48.1% | [19] 37% | [6] 94.5% | [7] 23.9% | [8] 96.4% | [9] 53.1% | [10] 89.1% | [11] 78% | [12] 108% | [13] 110% | [14] 47.1% | [15] 93.5% | [16] 74% | [17] 85.3%

Nc1nc2c(nnn2Cc2ccc(Cl)c(Cl)c2)c(=O)[nH]1
inactive: [1] 104% | [2] 96.5% | [3] 82.4% | [4] 90.4% | [18] 75.5% | [19] 103% | [6] 97.3% | [7] 98.5% | [8] 116% | [9] 83.3% | [10] 107% | [11] 94.5% | [12] 107% | [13] 96.6% | [15] 98.3% | [16] 98.9% | [17] 103%

CCc1ccc(-c2nc(SCC(=O)NC3CCCCC3)n[nH]2)cc1
inactive: [1] 55% | [2] 67.8% | [3] 78.4% | [4] 94.6% | [18] 67.6% | [20] 73.6% | [6] 73.4% | [7] 122% | [8] 102% | [9] 33.3% | [10] 88.2% | [11] 63.3% | [13] 82.6% | [14] 15.8% | [15] 92.9% | [17] 77.7%
active: [16] -1.69%

O=C(NN1C(=O)c2cc(C(=O)O)c(C(=O)O)cc2C1=O)c1ccncc1
active: [18] 4.14%
inactive: [1] 108% | [2] 95% | [3] 102% | [4] 99.3% | [19] 119% | [6] 107% | [7] 105% | [8] 144% | [9] 62.4% | [10] 76.8% | [11] 80.6% | [12] 127% | [13] 93.5% | [14] 102% | [15] 112% | [16] 114%

CN(C)CCCN=c1cc2c(=O)n(CCCN(C)C)c(=O)c3c(NCCCN(C)C)cc4c(O)n(CCCN(C)C)c(=O)c1c4c3-2
active: [2] -33.2% | [3] -26.9% | [4] -11.4% | [5] -43.5% | [19] -30.8% | [6] -47.5% | [7] -56.6% | [8] -40.7% | [9] 6.48% | [11] -0.632% | [12] -68.3% | [13] 1.31% | [14] -34.8% | [15] -23% | [16] -27.3% | [17] 3.47%
inactive: [1] 21.1%

Cc1[nH]cnc1/C=C1\SC(N2CCCCC2)=NC1=O
inactive: [1] 101% | [2] 96.2% | [3] 123% | [4] 105% | [5] 109% | [19] 96.8% | [6] 94.7% | [7] 114% | [8] 125% | [9] 96.8% | [11] 96.8% | [12] 96.3% | [13] 114% | [14] 130% | [15] 100% | [16] 105% | [17] 103%

Cc1ccc(N/N=C(/C(=O)c2ccc(Cl)cc2)c2nc(C)cc(=O)[nH]2)cc1
inactive: [1] 111% | [2] 107% | [3] 106% | [4] 94.2% | [5] 105% | [19] 100% | [6] 82.9% | [7] 116% | [8] 102% | [9] 91.7% | [10] 126% | [11] 95.9% | [12] 40.7% | [13] 107% | [14] 90% | [15] 85.3% | [16] 105% | [17] 82.7%
